The text below walks through data of PubChem BioAssay (Tox21).

The structures appear in SMILES notation. Where “and” joins values, the source holds several entries; their conditions need not be identical. Equal values may be shown once. Inconclusive results are not listed. Some compounds were tested as several samples or in several runs, with calls that do not always agree. Calls of active or inactive are those of the source. Unless noted, the call rests on the fitted dose curve; in most records, active means well fitted curve in the direction sought with a large enough effect in the repeat runs; inconclusive means weak or mixed curves; inactive means no such curve, though single readings can be large; an effect the other way counts as inactive or inconclusive.

In test [1] the target is Peroxisome proliferator-activated receptor delta (Homo sapiens) (UniProt Q03181). Nature of the test: qHTS assay to identify small molecule agonists of the peroxisome proliferator-activated receptor delta (PPARd) signaling pathway (AID 743212; calls by dose curve). The gist of the method:
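A PPARd-bla HEK293H line with beta-lactamase under an Upstream Activator Sequence is treated with compounds at 37 C. Substrate loading for 2 h at room temperature precedes the fluorescence measurement.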
(In general: Quantitative high-throughput screening tests each substance at several concentrations.)

A short description of test [2]: qHTS assay to identify small molecule antagonists of the peroxisome proliferator-activated receptor delta (PPARd) signaling pathway - cell viability counter screen (AID 743213). Further: nearly all actives have a fitted effect of over 50% in size. Further: potency means the concentration at half of the fitted maximal effect. The gist of the method: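 HEK293H PPARd UAS-bla cells, 5 h pre-incubation, compound + L165041 300 nM final, 17 h 37 C; B/G FRET substrate 2 h RT; then CellTiter-Glo 30 min RT, luminescence.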

The target of test [3] is Peroxisome proliferator-activated receptor delta (Homo sapiens) (UniProt Q03181). Nature of the test: qHTS assay to identify small molecule antagonists of the peroxisome proliferator-activated receptor delta (PPARd) signaling pathway (AID 743215; active means well fitted inhibition curve with a large enough effect in the signal ratio in the repeat runs, not every such curve was filed as active; the % refers to the signal ratio;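 further: cells stimulated with agonist L165041 at 300 nM final during compound exposure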; further: potency means the concentration at half of the fitted maximal effect). The gist of the method: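 HEK293H UAS-bla, PPARd; agonist L165041 300 nM final with cpd in DMSO; 37 C 17 h; FRET substrate, RT 2 h; fluorescence intensity.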

The nature of test [4]: qHTS assay to identify small molecule agonists of the farnesoid-X-receptor (FXR) signaling pathway - cell viability counter screen (AID 743218). Further: nearly all actives have a fitted effect of over 45% in size. Further: potency means the concentration at half of the fitted maximal effect. The gist of the method: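 Parallel cytotoxicity test: compound-treated (16 h, 37 C) HEK 293T FXR-bla reporter cells were lysed with CellTiter-Glo and luminescence recorded.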
Test [5] is described as follows: qHTS assay to identify small molecule antagonists of the farnesoid-X-receptor (FXR) signaling pathway - cell viability counter screen (AID 743221; active means well fitted cell-killing curve with a large enough effect in the repeat runs, not every such curve was filed as active; further: nearly all actives have a fitted effect of over 50% in size; further: potency means the concentration at half of the fitted maximal effect). A digest of the protocol: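 GeneBLAzer FXR-UAS-bla HEK 293T cells, compound plus chenodeoxycholic acid (50 uM final), 16 h at 37 C. CellTiter-Glo added to the same wells after the beta-lactamase read; luminescence read after 30 min at room temperature as viability.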

The nature of test [6]: qHTS assay to identify small molecule agonists of the vitamin D receptor (VDR) signaling pathway - cell viability counter screen (AID 743224). Further: nearly all actives have a fitted effect of over 50% in size. Further: potency means the concentration at half of the fitted maximal effect. A digest of the protocol:
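Plated VDR-bla cells (4 h, 37C) received compound, incubated 16 h, then LiveBLAzer substrate 2 h RT; CellTiter-Glo added afterwards, luminescence read at 30 min.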

A short description of test [7]: qHTS assay to identify small molecule antagonists of the vitamin D receptor (VDR) signaling pathway - cell viability counter screen (AID 743225). Further: nearly all actives have a fitted effect of over 50% in size. Further: potency means the concentration at half of the fitted maximal effect. A digest of the protocol:
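VDR-UAS-bla HEK 293T cells were plated and incubated 4 h at 37C, then dosed with compound plus 3 nM (final) 1-alpha,25-dihydroxyvitamin D3 for 16 h. After the 2 h beta-lactamase read, viability in the same wells was read as CellTiter-Glo luminescence after 30 min at room temperature.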

Test [8] in a line: qHTS assay to identify small molecule agonists of the endoplasmic reticulum stress response signaling pathway (AID 1159516; active means well fitted activation curve with a large enough effect in the signal ratio in the repeat runs, not every such curve was filed as active; the % refers to the signal ratio). The gist of the method: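 An ESRE-bla HeLa cell assay: compounds were pin-transferred from DMSO onto overnight-plated cells and left 5 hr at 37 C. Substrate was then loaded for 2 hr at room temperature before reading fluorescence at 460 nm and 530 nm.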

Test [9] can be described thus: qHTS assay to identify small molecule agonists of the endoplasmic reticulum stress response signaling pathway - cell viability counter screen (AID 1159517; calls by dose curve; further: nearly all actives have a fitted effect of over 50% in size; further: potency means the concentration at half of the fitted maximal effect). A digest of the protocol: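 CellTiter-Glo was added to wells already read for beta-lactamase FRET, and luminescence was recorded 30 min later. Cells: ESRE-bla HeLa, 1,500 per well, compound exposure 5 hr at 37 C.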

Test [10] is described as follows: qHTS assay to identify small molecule antagonists of the retinoid-related orphan receptor gamma (ROR-gamma) signaling pathway - cell viability counter screen (AID 1159520). Further: nearly all actives have a fitted effect of over 50% in size. Further: potency means the concentration at half of the fitted maximal effect. A digest of the protocol:
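Tet-on ROR gamma CHO cells (1,000/well) were plated 4 hr, given compounds in DMSO for 2 hr at 37 C, then induced with 1 uM final doxycycline for 16 hr. Viability was read as ATP by CellTiter-Glo luminescence after 30 min.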

Test [11] has as its target Nuclear receptor ROR-gamma (Homo sapiens) (UniProt P51449). The test can be described thus: qHTS assay to identify small molecule antagonists of the retinoid-related orphan receptor gamma (ROR-gamma) signaling pathway (AID 1159521). The gist of the method: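 Tet-on ROR-gamma CHO cells with ROR response element-luciferase reporter; compounds added 2 hr before 1 uM doxycycline induction, then 16 hr at 37 C. Antagonism scored as decreased ONE-Glo luminescence.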

Test [12] is described as follows: qHTS assay to identify small molecule agonists of the AP-1 signaling pathway - cell viability counter screen (AID 1159525; calls by dose curve; further: nearly all actives have a fitted effect of over 55% in size; further: potency means the concentration at half of the fitted maximal effect). A digest of the protocol: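 ME-180 AP-1-bla, 2500 cells/well, Opti-MEM + 0.5% dialyzed FBS; overnight 37 °C; cpd 15-pt titration, 5 h 37 °C; CellTiter-Glo 30 min RT; luminescence read; normalised to TOAB and DMSO controls.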
Test [13] is described as follows: qHTS assay to identify small molecule agonists of the AP-1 signaling pathway (AID 1159526; calls by dose curve).
Test [14] has as its target Retinoic acid receptor RXR-alpha (Homo sapiens) (UniProt P19793). Nature of the test: qHTS assay to identify small molecule agonists of the RXR signaling pathway (AID 1159527; calls by dose curve; further: nearly all actives have a fitted effect of over 35% in size). A digest of the protocol:
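GeneBLAzer RXR-alpha-UAS-bla HEK 293T cells in 2% charcoal-stripped FBS medium were exposed to compounds for 16 hr at 37 C in agonist mode. Beta-lactamase reporter read as 460/530 nm FRET ratio after 2 hr substrate loading.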

Test [15] can be described thus: qHTS assay to identify small molecule agonists of the RXR signaling pathway - cell viability counter screen (AID 1159529). Further: nearly all actives have a fitted effect of over 50% in size. Further: potency means the concentration at half of the fitted maximal effect. The gist of the method: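 RXR-alpha-UAS-bla HEK 293T cells in medium with 2% charcoal-stripped FBS were pre-incubated 5 hr, then compound-treated 16 hr at 37 C. Viability was read by CellTiter-Glo luminescence in the same wells as the beta-lactamase assay, with tetraoctyl ammonium bromide as positive control.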

For test [16], the target named is Bile acid receptor (Homo sapiens) (UniProt Q96RI1). The test can be described thus: qHTS assay to identify small molecule antagonists of the farnesoid-X-receptor (FXR) signaling pathway (AID 743217; active means well fitted inhibition curve with a large enough effect in the signal ratio in the repeat runs, not every such curve was filed as active; the % refers to the signal ratio). The gist of the method:
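GeneBLAzer FXR-UAS-bla HEK 293T, CDCA-stimulated (50 uM final). Compound treatment 16 h, 37 °C. Detection: beta-lactamase cleavage of B/G FRET substrate, fluorescence.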

For test [17] the target is unchanged. The test can be described thus: qHTS assay to identify small molecule agonists of the farnesoid-X-receptor (FXR) signaling pathway (AID 743220; active means well fitted activation curve with a large enough effect in the signal ratio in the repeat runs, not every such curve was filed as active; the % refers to the signal ratio). The gist of the method:
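Beta-lactamase reporter under UAS control in GeneBLAzer FXR HEK 293T cells (5000/well) measured with LiveBLAzer FRET substrate after 2 h at room temperature. Compound exposure lasted 16 h at 37C.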

For test [18], the target named is Vitamin D3 receptor (Homo sapiens) (UniProt P11473). Nature of the test: qHTS assay to identify small molecule agonists of the vitamin D receptor (VDR) signaling pathway (AID 743222; calls by dose curve). A digest of the protocol:
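In VDR-bla cells, compound-induced beta-lactamase expression is quantified by FRET substrate fluorescence. Treatment lasts 16 h at 37C; substrate develops 2 h at room temperature.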

The target is the same in test [19]. Nature of the test: qHTS assay to identify small molecule antagonists of the vitamin D receptor (VDR) signaling pathway (AID 743223; active means well fitted inhibition curve with a large enough effect in the signal ratio in the repeat runs, not every such curve was filed as active; the % refers to the signal ratio). The gist of the method: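 VDR-bla cells were treated with compound plus 3 nM final 1alpha,25-dihydroxyvitamin D3 for 16 h at 37C. Beta-lactamase reporter read by B/G FRET substrate fluorescence after 2 h at room temperature. qHTS format.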

Sequence of Peroxisome proliferator-activated receptor delta (Homo sapiens) (Q03181 whole entry, looked up): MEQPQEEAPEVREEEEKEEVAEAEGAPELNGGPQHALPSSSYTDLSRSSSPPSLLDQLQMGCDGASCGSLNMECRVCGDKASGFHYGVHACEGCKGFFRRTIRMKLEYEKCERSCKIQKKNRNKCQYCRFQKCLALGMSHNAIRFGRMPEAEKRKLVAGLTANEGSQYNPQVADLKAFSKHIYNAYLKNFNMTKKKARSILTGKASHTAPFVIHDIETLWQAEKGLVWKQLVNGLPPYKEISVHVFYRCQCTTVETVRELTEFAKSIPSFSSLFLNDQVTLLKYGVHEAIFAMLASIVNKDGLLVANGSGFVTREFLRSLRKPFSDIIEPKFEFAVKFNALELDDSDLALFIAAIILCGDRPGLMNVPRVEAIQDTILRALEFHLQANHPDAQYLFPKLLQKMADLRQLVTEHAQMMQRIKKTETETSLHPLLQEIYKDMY
Sequence of Retinoic acid receptor RXR-alpha (Homo sapiens) (P19793 whole entry, looked up): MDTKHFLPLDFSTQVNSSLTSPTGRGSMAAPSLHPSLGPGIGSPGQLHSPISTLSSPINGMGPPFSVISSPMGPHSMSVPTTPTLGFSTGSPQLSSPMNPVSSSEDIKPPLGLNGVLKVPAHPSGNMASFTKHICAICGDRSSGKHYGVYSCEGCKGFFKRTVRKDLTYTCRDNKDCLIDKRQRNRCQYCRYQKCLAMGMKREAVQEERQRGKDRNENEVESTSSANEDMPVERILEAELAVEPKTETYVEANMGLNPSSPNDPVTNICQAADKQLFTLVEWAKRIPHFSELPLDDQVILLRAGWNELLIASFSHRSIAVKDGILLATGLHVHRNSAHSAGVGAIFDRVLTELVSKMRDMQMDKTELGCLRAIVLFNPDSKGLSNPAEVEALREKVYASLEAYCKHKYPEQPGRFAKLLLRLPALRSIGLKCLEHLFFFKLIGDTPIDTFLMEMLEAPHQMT
Sequence of Bile acid receptor (Homo sapiens) (Q96RI1 whole entry, looked up): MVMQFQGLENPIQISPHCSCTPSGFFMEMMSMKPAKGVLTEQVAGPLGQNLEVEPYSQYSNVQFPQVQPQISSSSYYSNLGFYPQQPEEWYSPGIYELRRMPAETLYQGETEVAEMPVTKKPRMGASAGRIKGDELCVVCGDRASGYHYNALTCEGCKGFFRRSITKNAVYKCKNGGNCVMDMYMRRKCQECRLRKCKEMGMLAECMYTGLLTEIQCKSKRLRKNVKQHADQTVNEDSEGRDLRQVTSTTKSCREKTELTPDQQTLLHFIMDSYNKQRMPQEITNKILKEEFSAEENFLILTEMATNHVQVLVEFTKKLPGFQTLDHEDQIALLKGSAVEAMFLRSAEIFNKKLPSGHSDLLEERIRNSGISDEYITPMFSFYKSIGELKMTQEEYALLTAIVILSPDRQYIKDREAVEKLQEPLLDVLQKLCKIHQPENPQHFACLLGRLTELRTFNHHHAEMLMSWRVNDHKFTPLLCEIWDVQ
Sequence of Vitamin D3 receptor (Homo sapiens) (P11473 whole entry, looked up): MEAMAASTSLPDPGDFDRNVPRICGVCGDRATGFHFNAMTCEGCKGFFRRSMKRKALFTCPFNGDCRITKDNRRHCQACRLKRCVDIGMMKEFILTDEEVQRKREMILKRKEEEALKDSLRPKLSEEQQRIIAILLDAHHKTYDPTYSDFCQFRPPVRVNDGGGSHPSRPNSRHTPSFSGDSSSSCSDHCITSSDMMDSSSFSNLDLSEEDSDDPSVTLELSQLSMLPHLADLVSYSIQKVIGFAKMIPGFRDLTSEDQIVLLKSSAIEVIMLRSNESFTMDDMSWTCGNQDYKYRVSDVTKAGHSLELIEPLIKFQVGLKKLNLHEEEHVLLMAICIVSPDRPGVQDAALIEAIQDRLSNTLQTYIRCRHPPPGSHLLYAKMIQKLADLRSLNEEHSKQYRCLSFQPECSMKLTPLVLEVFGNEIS

For `CCOC(=O)C(C)C(C)=O` (stereo unspecified), the Potency result in [1], in [2], in test [3], in test [4], in test [5] and in [6] was “inactive” throughout. The Potency entry in [7], in [9], in test [10], in [11], in test [12] and in test [13] was “inactive” in each case. For the same compound, the Potency result in [14] and in test [15] was “inactive” each time. Moreover, the compound was classed as inactive in [8].
With `CCc1cc(C(C)(C)C)c(O)c(C(C)(C)C)c1`, the Potency result in test [1], in test [2], in [3], in test [16], in test [4] and in test [17] was “inactive” in each case. In addition, the Potency entry in test [5], in [18], in test [19], in test [6], in test [7] and in test [9] was “inactive” each time. In addition, the Potency entry in [10], in test [11], in test [12], in test [13] and in [15] was “inactive” throughout. For the same compound, the call in [8] was inactive.
Consider `O=C(O[C@@H]1Cc2c(O)cc(O)cc2O[C@@H]1c1cc(O)c(O)c(O)c1)c1cc(O)c(O)c(O)c1`, for which the Potency entry in [2], in test [4], in test [5], in [18], in test [19] and in [6] was “inactive” in each case. The Potency result in [7], in test [9], in test [10], in test [12], in test [14] and in test [15] was “inactive” in each case.
As for `Oc1c(Cl)cc(Cl)cc1Sc1cc(Cl)cc(Cl)c1O`, the Potency entry in test [1], in test [17] and in [18] was “inactive” each time. Also, the Potency is 49.1 µM (active) and 19.5 µM (active) in [2]; 21.9 µM (active) and 17.4 µM (active) and inactive in test [3]; 15.5 µM (active) in [4]; 27.6 µM (active) in test [5]; 21.9 µM (active) and 44.4 µM (active) and inactive in test [6]; 24.6 µM (active) and 55.9 µM (active) and 43.6 µM (active) in [7]. Moreover, the Potency was 55.1 µM (active) and 55.9 µM (active) and 49 µM (active) in test [9]; 15.4 µM (active) and 21.7 µM (active) in test [10]; 49.1 µM (active) and 49 µM (active) and inactive in test [12]; 49.1 µM (active) in [15].
With `CCCCC(CC)COC(=O)CC(C(=O)OCC(CC)CCCC)S(=O)(=O)O` (stereo unspecified), the Potency in test [2] is 15.5 µM (active); in test [4], 52.9 µM (active) and 43.6 µM (active); in [5] it was 43.6 µM (active); in [6] it was 42 µM (active) and 43.6 µM (active); in test [7], 21.1 µM (active) and 15.5 µM (active); in [12] it was 42 µM (active) and 49 µM (active). The Potency in test [15] was 21.1 µM (active) and 43.6 µM (active). The Potency entry in test [3], in [18], in test [19], in test [10] and in [11] was “inactive” throughout.
With `O=C1Nc2ccccc2C1(c1ccc(O)cc1)c1ccc(O)cc1`, the Potency result in [1], in [2], in test [3], in test [4], in test [5] and in [18] was “inactive” in each case. The Potency result in [19], in [6], in test [7], in test [9], in test [10] and in test [11] was “inactive” throughout. Further, in [15], the Potency entry was “inactive”. Besides, the result in [8] was inactive.
As for `CC1COC(=O)O1` (stereo unspecified), the Potency result in [1], in test [2], in test [16], in test [4], in test [17] and in test [5] was “inactive” each time. The Potency result in test [18], in [19], in test [6], in test [9], in [10] and in test [11] was “inactive” throughout. The Potency entry in test [12], in test [13], in [14] and in [15] was “inactive” in each case. Moreover, the result in test [8] was inactive.
